Screens (PubChem BioAssay)
Most compounds without a hit are left out; they make up all but 2.5% or so of the library.
VACV mCherry inh = vaccinia inhibition (mCherry reporter). 0.63% of 310,000 active. Vaccinia virus mCherry reporter infection, fluorescence. Potency, µM (doses to about 36.5 µM), inactives show at the top dose activity change, negative = inhibition, usual class: inhibitors; calls by dose curve; tested in A549 cells; note: nearly all actives have a fitted effect of over 35% in size
VACV Venus inh = vaccinia inhibition (Venus reporter); Vaccinia virus Venus reporter expression, fluorescence; Potency, µM (series often up to 36.5 µM), for the others: at the top dose activity change, negative = inhibition, actives largely listed as inhibitors; 0.46% of 330,000 active; calls by dose curve; tested in A549 cells; note: nearly all actives have a fitted effect of over 30% in size
MARV entry inh = Marburg virus entry inhibition; Marburg virus pseudotyped entry inhibition, cell reporter; Potency, µM (doses to about 37.8 µM), without a hit: at the highest dose activity change, negative = inhibition, most hits filed as inhibitors; 1.8% of 300,000 active; AID 540276; calls by dose curve; tested in HEK293 cells
LASV entry inh = Lassa virus entry inhibition | AID 540256 | Lassa virus pseudotype entry inhibition, cell reporter | Potency, µM (doses to about 37.9 µM), for the others: top-dose activity change, negative = inhibition, actives largely listed as inhibitors | 1.2% of 300,000 active; calls by dose curve; tested in HEK293 cells; note: nearly all actives have a fitted effect of over 50% in size
* = called active by the depositor; i = inactive; ? = inconclusive; · = no result shown; [ ] = dose if it differs, or a comment. % is set by controls: 0 for no effect and ±100 for the full control effect; potency is the fitted concentration of half-maximal effect.

SMILES	VACV mCherry inh	VACV Venus inh	MARV entry inh	LASV entry inh
O=C(NCc1nnc2n1CCN(Cc1cc3c(cc1Cl)OCO3)CC2)c1cccc(F)c1	-6%	-24%	·	·
Cc1ccsc1CN(C(=O)c1ccc(OCC(C)C)cc1)C1CCS(=O)(=O)C1 (stereo not drawn)	-3%	-3%	3%[46.1 µM]	8.9µM*
O=C(C[N+]1(CC#Cc2ccccc2)CCCCC1)c1ccc(Cl)cc1	10µM*	?	·	·
CCN1CCN(C(=O)c2cnn(-c3cccc(Cl)c3)c2C2CCN(C(=O)OC(C)(C)C)CC2)CC1	-18%	-5%	·	7.1µM*
CCOc1ccc(N2Nc3n[nH]c(N)c3N2)cc1	2µM*	?	1%	?
CC1=C(C(=O)OCC2CCCO2)C(c2ccc(C)o2)C2=C(CC(c3ccc(N(C)C)cc3)CC2=O)N1 (stereo not drawn)	·	·	-4%	·
CC(C)(C)c1ccc(Cn2c(=N)n(CC(O)c3ccco3)c3ccccc32)cc1 (stereo not drawn)	?	?	11µM*	-27%
Cc1ccc(-c2csc3ncnc(OCC(=O)NC(=O)NCc4ccco4)c23)cc1	-10%	-20%	21µM*	?
COc1ccc(Nc2ncnc3c2cnn3Cc2ccccc2)cc1OC	-1%	-26%	?	?
COc1ccc(C(=O)Nn2c(SCC(=O)NCC3CCCO3)nc3ccccc3c2=O)cc1 (stereo not drawn)	·	·	?	7.3µM*
CCOC(=O)c1c(NC(=O)/C=C/C(=O)O)sc(C)c1-c1ccc(C(C)(C)C)cc1	?	?	10µM*	?
NC(=O)[C@@H]1CCCN1C(=O)CCN1Cc2ccccc2OC(c2ccccc2F)C1 (stereo partly drawn)	-11%	-7%	·	·
Cc1cnc(SCC2CCCO2)nc1C1CCCN(Cc2nc(-c3ccccc3)cs2)C1 (stereo not drawn)	-12%	-8%	·	·
COc1cccc(OC)c1OCc1cc(C2C3CCCC=C3C(C#N)=C(N)C2(C#N)C#N)c(C)cc1C (stereo not drawn)	-28%	-21%	?	20µM*
CCc1c(C)nc2cc(-c3cc(OC)cc(OC)c3)nn2c1N1CCCC1	-14%	-21%	3.7µM*	-25%
COc1cc(CN2CCCC(c3nc(-c4ccncc4)ncc3-c3ccccc3)C2)ccc1O (stereo not drawn)	-12%	0%	·	·
CC(=O)Nc1ccc(C(=O)N2CCCC(n3cc(C(=O)NCC(C)C)nn3)C2)cc1 (stereo not drawn)	i	-13%	·	·
Cc1ccc(-n2nnnc2SCC(=O)c2cc(C)n(-c3cc(C)on3)c2C)cc1	i	-9%	1%	12µM*
COc1ccc(-c2ccc(C(=O)NCC3Cc4cccc(-c5nc(C)cnc5C)c4O3)o2)cc1 (stereo not drawn)	-13%	5%	·	·
CCCCCCOc1ccc(CC(=O)O)cc1	-8%	-8%	·	·
O=C1CC(C(=O)N2CCCC(c3nc(-c4ccncc4)ncc3-c3ccccc3)C2)C2(CCCCC2)O1 (stereo not drawn)	-14%	0%	·	·
CC1(C)NC(C)(C)/C(=C\c2cccs2)C(=O)C1=O	?	-21%	13µM*	26%
COc1ccc(CNCCC(c2ccc(OC)cc2)c2ccccc2OC)cc1 (stereo not drawn)	i	-26%	?	-15%[46.1 µM]
OCc1ccnc2c(O)cccc12	·	·	?	4.1µM*
CCOC(=O)CS(=O)(=O)c1nc(-c2ccc(F)cc2)cc(C(F)(F)F)n1	·	10µM*	?	?
SMILES	VACV mCherry inh	VACV Venus inh	MARV entry inh	LASV entry inh
O=C1C=C(NCc2ccc(Cl)c(Cl)c2)CC1	-8%	-16%	-17%	2%
CC(C)(CNC(=O)C1CCN(S(=O)(=O)c2cc([N+](=O)[O-])ccc2Cl)CC1)N1CCOCC1	14µM*	?	-7%	14%
C=CCN1C(=O)[C@@]2(CC(C)=CC[C@@H](C)O2)c2c(Br)cccc21	·	·	3%[14.2 µM]	·
c1ccc(CNc2ncnc3ccccc23)cc1	-8%	?	?	?
Cc1ccc(OCCNCc2ccccc2)c(C)c1	-10%	-2%	-1%	1%
COC(=O)C1=C(C)NC(=O)/C1=C\c1cc(C)n(-c2ccccc2C)c1C	?	-16%	-4%	?
CC1(c2ccccc2)CC(C)(C)N(C(=O)C2CCCO2)c2ccccc21 (stereo not drawn)	-1%	-20%	18µM*	-7%
COc1ccc(NS(=O)(=O)c2cccc(NC(=O)CNC(C)=O)c2)cc1	i	3%	4%	-2%
O=C(CCc1ccc(S(=O)(=O)N2CCOCC2)cc1)Nc1nc(COc2ccccc2)cs1	·	·	21µM*	-20%
CCOC(=O)NN=C1C[C@@H](O)[C@@H](O)[C@@H]2[C@H]3C(=O)N(C4CCCCC4)C(=O)[C@@H]3CC[C@H]12	·	·	20%[14.2 µM]	?
O=C(/C=C/c1ccc(O)cc1)c1ccccc1O	-19%	-7%	·	·
Cn1c(=O)c(=O)n(C)c2cc(N3CCOCC3)c(NS(=O)(=O)c3ccc(F)c(Cl)c3)cc21	11µM*	?	-10%[46.1 µM]	-5%[46.1 µM]
